Screening results as filed in PubChem BioAssay.
FBW7 activator: FBW7 E3 ligase activators, primary screen, biochemical, AlphaScreen, human. F-box/WD repeat-containing protein 7 (Homo sapiens), Q969H0. AlphaScreen FBW7–phospho-cyclin E peptide binding, activator screen. normalized activity (activation), % at 26.1 µM. hit rate 0.13% among 650,000. AID 1259310, 2017; in the data active = normalized activity above about 1.9%;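 also: purified mutant Fbw7 with reduced substrate affinity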
TEAD-YAP block: TEAD-YAP interaction inhibition, primary screen, TEAD-YAP interaction inhibitor project, luminescence, HEK-TIYL cells; hit rate 1.4% among 640,000; AID 1259422, 2018; TEAD-Gal4/YAP UAS-luciferase luminescence; inhibition, % at 9.12 µM; in the data active = inhibition above about 32%
MITF primary: MITF inhibitors, primary screen, biochemical, AlphaScreen, human; Microphthalmia-associated transcription factor (Homo sapiens), O75030; AlphaScreen MITF homodimerization, bead proximity signal; hit rate 0.91% among 650,000; inhibition, % at 2.6 µM; in the data active = inhibition above about 50%
Target sequence (O75030 whole entry, looked up): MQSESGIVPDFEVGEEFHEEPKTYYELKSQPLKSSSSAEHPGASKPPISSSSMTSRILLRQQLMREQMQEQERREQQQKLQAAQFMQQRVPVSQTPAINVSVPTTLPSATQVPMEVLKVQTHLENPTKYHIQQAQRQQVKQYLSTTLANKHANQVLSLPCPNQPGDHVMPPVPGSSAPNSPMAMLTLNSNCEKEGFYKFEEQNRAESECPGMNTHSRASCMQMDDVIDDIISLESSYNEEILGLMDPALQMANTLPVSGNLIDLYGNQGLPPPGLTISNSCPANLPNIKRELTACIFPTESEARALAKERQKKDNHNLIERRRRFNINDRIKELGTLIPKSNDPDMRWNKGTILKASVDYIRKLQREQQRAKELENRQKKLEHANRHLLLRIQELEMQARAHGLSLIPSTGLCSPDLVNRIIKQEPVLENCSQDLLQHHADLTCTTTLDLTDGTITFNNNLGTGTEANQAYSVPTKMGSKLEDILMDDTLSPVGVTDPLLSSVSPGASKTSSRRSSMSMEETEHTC
GPR151 activ: activators of human GPR151, primary screen, cell-based, PathHunter beta-arrestin, luminescence; G-protein coupled receptor 151 (Homo sapiens), Q8TDV0; PathHunter beta-arrestin GPR151 cells; activation, % at 11.2 µM; hit rate 1% among 650,000; AID 1508602, 2020; in the data active = activation above about 4.9%
Hits are given with their value. Only some compounds are listed: those with a hit (about 3.5% of all), similar ones and a draw of the others.

`COc1cc(/C=C(\C#N)c2ccc([N+](=O)[O-])cc2)ccc1O` gave FBW7 activator inactive, TEAD-YAP block inactive, MITF primary inactive and GPR151 activ inactive.
Screening COc1ccc(C2C(C(=O)N3CCN(c4ccccc4F)CC3)CCC(=O)N2c2ccc(OC)cc2)cc1 (stereo not given) returned FBW7 activator inactive, TEAD-YAP block inactive, MITF primary inactive and GPR151 activ inactive.
`COc1ccc(Nc2ncnc3sc(C)c(C)c23)cc1OC` gave FBW7 activator inactive, TEAD-YAP block inactive, MITF primary inactive and GPR151 activ inactive.
For Cc1ccc(/C=c2/sc3nc4ccccc4n3c2=O)cc1 the results were FBW7 activator inactive, TEAD-YAP block 73, MITF primary inactive and GPR151 activ inactive.
For c1cn(-c2ccc(Nc3ncc4ccc(-c5cn[nH]c5)cc4n3)cc2)cn1 the results were FBW7 activator inactive, TEAD-YAP block 96, MITF primary inactive and GPR151 activ inactive.
CC(C)c1ccc2oc(-c3ccc(NC(=O)c4cccc([N+](=O)[O-])c4)cc3)nc2c1 was read as FBW7 activator inactive, TEAD-YAP block inactive, MITF primary inactive and GPR151 activ inactive.
Screening COCCCNC(=O)c1cc2c(=O)n3cccc(C)c3nc2n1C returned FBW7 activator inactive, TEAD-YAP block 56, MITF primary inactive and GPR151 activ inactive.
For COc1ccc(CCNc2nc(Nc3ccc4ncccc4c3)ncc2C)cc1 the results were FBW7 activator inactive, TEAD-YAP block 33, MITF primary inactive and GPR151 activ inactive.
`CCc1ccc(C2C(C#N)=C(N)N(c3cccc([N+](=O)[O-])c3)C3=C2C(=O)CCC3)cc1` (stereo not given) gave FBW7 activator inactive, TEAD-YAP block inactive, MITF primary inactive and GPR151 activ inactive.
COCCn1c(=O)n(CC(=O)N2CCCCC2)c2cccnc21 was read as FBW7 activator inactive, TEAD-YAP block inactive, MITF primary inactive and GPR151 activ inactive.
`CCOC(=O)C1CCCn2c1nc1cc(-c3ccc(OC)cc3)sc1c2=O` (stereo not given) gave FBW7 activator inactive, TEAD-YAP block 51.6, MITF primary inactive and GPR151 activ inactive.
Screening CC1=NN(c2cccc(Cl)c2)C(=O)/C1=C/c1cc2c(cc1Cl)OCO2 returned FBW7 activator inactive, TEAD-YAP block inactive, MITF primary inactive and GPR151 activ inactive.
For CCN(CC)S(=O)(=O)c1ccc(-c2csc(=Nc3ccc(F)cc3)n2CCc2ccc(OC)cc2)cc1 the results were FBW7 activator inactive, TEAD-YAP block inactive, MITF primary inactive and GPR151 activ inactive.
CNC(=O)c1cc(N2CCOCC2)ccc1Nc1cc(Nc2ccc3c(c2)CC(=O)N3)ncc1C(F)(F)F was read as FBW7 activator inactive, TEAD-YAP block inactive, MITF primary inactive and GPR151 activ inactive.
`COCc1nc2ccccc2n1CCc1noc(-c2ccc(OC)cc2)n1` gave FBW7 activator inactive, TEAD-YAP block inactive, MITF primary inactive and GPR151 activ inactive.
Screening CN(C)c1ccc(/C=N/NC(=O)c2cc(O)cc(O)c2)cc1 returned FBW7 activator inactive, TEAD-YAP block inactive, MITF primary inactive and GPR151 activ inactive.
Screening O=C(O)/C=C/C(=O)Nc1ccc(Oc2ccc(Oc3ccc(NC(=O)/C=C/C(=O)O)cc3)cc2)cc1 returned FBW7 activator inactive, TEAD-YAP block 39, MITF primary inactive and GPR151 activ inactive.
CCCCCCn1nc(C(=O)Nc2cc(C(N)=O)cc(C(N)=O)c2)c2ccccc2c1=O was read as FBW7 activator 2.1, TEAD-YAP block inactive, MITF primary inactive and GPR151 activ inactive.
`Cc1ccc(OCC(=O)NNC(=O)COc2ccc(Br)cc2C)c(C)c1` gave FBW7 activator inactive, TEAD-YAP block inactive, MITF primary inactive and GPR151 activ inactive.
`Cc1ccc(-c2nnc(Cn3c(C)nc4ccccc43)o2)cc1` gave FBW7 activator inactive, TEAD-YAP block 57.8, MITF primary inactive and GPR151 activ inactive.
Cc1cccc(/C=C2\SC(=S)N(CCCC(=O)O)C2=O)c1 was read as FBW7 activator inactive, TEAD-YAP block 74.6, MITF primary inactive and GPR151 activ inactive.
For Cc1ccc(-c2cnc3c(Nc4ccc5[nH]ccc5c4)nccn23)cc1 the results were FBW7 activator inactive, TEAD-YAP block inactive, MITF primary inactive and GPR151 activ inactive.
Screening Cc1ccsc1C(=O)OCC(=O)c1cc(C)n(C)c1C returned FBW7 activator inactive, TEAD-YAP block 66.1, MITF primary inactive and GPR151 activ inactive.
`Nc1cc(Br)c2c(c1)OCCO2` gave FBW7 activator inactive, TEAD-YAP block 66, MITF primary inactive and GPR151 activ inactive.
`CO/N=C(\CSc1ccccc1OC)c1sc2ncnn2c1C` gave FBW7 activator inactive, TEAD-YAP block inactive, MITF primary inactive and GPR151 activ inactive.
Screening CCCCS(=O)(=O)c1sc2nc(-c3cccs3)cc(C(F)(F)F)c2c1N returned FBW7 activator inactive, TEAD-YAP block inactive, MITF primary inactive and GPR151 activ inactive.
`COC(=O)c1sccc1NC(=O)c1csc(C)c1-c1ccccc1` gave FBW7 activator inactive, TEAD-YAP block 33, MITF primary inactive and GPR151 activ inactive.
`CCOC(CCCNc1ncnc2sccc12)OCC` gave FBW7 activator inactive, TEAD-YAP block inactive, MITF primary inactive and GPR151 activ inactive.
Screening COc1ccc(OCC(=O)Nc2ncc(Cc3ccc(Br)cc3)s2)cc1 returned FBW7 activator inactive, TEAD-YAP block inactive, MITF primary inactive and GPR151 activ inactive.
Cc1cc(N2CCCCC2)nc2ccc(NC(=O)Cc3c(F)cccc3Cl)cc12 was read as FBW7 activator inactive, TEAD-YAP block inactive, MITF primary inactive and GPR151 activ inactive.
`COc1ccc(/C=C2/C(=O)NC(=O)N(Cc3ccco3)C2=O)cc1C` gave FBW7 activator inactive, TEAD-YAP block inactive, MITF primary 59 and GPR151 activ inactive.
COc1cc([N+](=O)[O-])ccc1-c1ccc(/C=C(\C#N)C(=O)Nc2cccc(C(=O)O)c2)o1 was read as FBW7 activator inactive, TEAD-YAP block inactive, MITF primary inactive and GPR151 activ inactive.
Screening CN(Cc1ccn[nH]1)C(=O)c1ccc(OC2CCN(C(=O)C3CC3)CC2)cc1 returned FBW7 activator inactive, TEAD-YAP block inactive, MITF primary inactive and GPR151 activ inactive.
For Cc1ccc(-c2cc(C(=O)N3CCN(c4ccccc4)CC3)c3ccccc3n2)s1 the results were FBW7 activator inactive, TEAD-YAP block 49, MITF primary inactive and GPR151 activ inactive.
Cc1cc(-c2nc3ccccc3s2)ccc1N was read as FBW7 activator inactive, TEAD-YAP block 81, MITF primary inactive and GPR151 activ inactive.
Screening NC(=O)c1ccc(-c2nc(NCCCN3CCCC3=O)c3ncn(-c4ccccc4)c3n2)cc1 returned FBW7 activator inactive, TEAD-YAP block 55, MITF primary inactive and GPR151 activ inactive.
